Assay outcomes from PubChem BioAssay.
Only some compounds are listed: those with a hit (about 8% of all), similar ones and a draw of the others.
HT1080 IDH1KD tx – kills HT-1080 cells with IDH1 knockdown. HT-1080 IDH1 knockdown viability, ATP luminescence, 48 h. AID 686971. Potency, µM (highest dose often 46.1 µM), actives largely listed as cytotoxic. actives 2% (n = 360,000)
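In this qHTS, HT-1080 cells depleted of IDH1 are exposed for 48 h at 37 °C to compound titrations. Toxicity is scored from CellTiter-Glo luminescence, with DMSO as full viability and medium alone as none.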
KB-3-1 cytotox – KB-3-1 parental cell cytotoxicity. KB-3-1 viability, CellTiter-Glo ATP luminescence, 72 h. Potency, µM (highest dose often 46.1 µM), most hits filed as cytotoxic. actives 1.4% (n = 400,000). AID 1347075; further: nearly all actives have a fitted effect of over 60% in size
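Cells are dispensed, compounds pinned in, plates held at 37 °C for 72 h, then CellTiter-Glo is added and luminescence read after 10 minutes. Cell line: parental KB-3-1 in phenol-red-free DMEM, 10% FBS.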
SW480 rerep – induces DNA re-replication in SW480 colon adenocarcinoma cells; Potency, µM (series often up to 46.1 µM), usual class: activators; AID 624297; SW480 DNA re-replication, Hoechst DNA content imaging, 48 h; actives 1.8% (n = 340,000); further: nearly all actives have a fitted effect of over 55% in size
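DNA re-replication was detected as more nuclei of elevated Hoechst intensity after 48 hr exposure to compound (23 nL pinned per well of 250 cells).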
KB-V1 MDR tox – KB-V1 MDR subline cytotoxicity; actives 3.4% (n = 400,000); KB-V1 MDR cells viability, CellTiter-Glo, 72 h; AID 1347076; Potency, µM (titrated, usually from 46.1 µM), usual class: cytotoxic; further: nearly all actives have a fitted effect of over 60% in size
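Cytotoxicity via CellTiter-Glo luminescence after 72 h compound exposure at 37 degrees C. Cells: drug-selected KB-V1 line, DMEM phenol-red free plus 10% FBS. Compounds tested at multiple concentrations; normalized data fitted to concentration-effect curves.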
HT1080-NT tox – kills 2HG-producing HT-1080-NT fibrosarcoma cells; AID 686970; actives 1.6% (n = 360,000); Potency, µM (top dose mostly 46.1 µM), usual class: cytotoxic; HT-1080-NT fibrosarcoma viability, CellTiter-Glo ATP luminescence, 48 h;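 further: NT is the 2HG producing partner of a matched IDH1 knockdown line; nearly all actives have a fitted effect of over 55% in size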
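HT-1080-NT fibrosarcoma cells (2HG-overproducing), 750 cells/well in RPMI with 5% FBS, dosed after 2 h and incubated 48 h at 37C. CellTiter-Glo luminescence normalized to DMSO and no-cell wells; concentration-response curves fitted and classed.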
MCF10A rereplic – inducers of DNA re-replication in MCF 10A breast cells. Potency, µM (series often up to 46.1 µM), most hits filed as activators. MCF 10A DNA re-replication, Hoechst nuclear intensity, 48 h. actives 2.9% (n = 350,000); further: nearly all actives have a fitted effect of over 50% in size
Hits are given with their value; [ ] = remark or other dose. The call rests on the fitted dose curve; in most records, active means well fitted curve in the direction sought with a large enough effect; inconclusive means small, poorly fitted or top-dose-only effect, or another doubt; inactive means no such curve, though single readings can be large; an effect the other way counts as inactive or inconclusive.

Screening COC(=O)C1=C(c2cccc(C#N)c2)C[C@@H]2CC[C@H]1N2C(=O)N1CCCCC1 returned HT1080 IDH1KD tx inactive, KB-3-1 cytotox inactive, SW480 rerep inactive, KB-V1 MDR tox inactive, HT1080-NT tox inactive and MCF10A rereplic inactive.
`COC(=O)C1=C(c2ccccc2)C[C@@H]2CC[C@H]1N2C(=O)NCc1ccc(C(F)(F)F)cc1` gave HT1080 IDH1KD tx inactive, KB-3-1 cytotox inactive, SW480 rerep inactive, KB-V1 MDR tox inactive, HT1080-NT tox inactive and MCF10A rereplic inactive.
`Cc1nn(CC(C)C)c(Cl)c1C(=O)NC1CCCCC1` gave HT1080 IDH1KD tx inactive, KB-3-1 cytotox inactive, SW480 rerep inactive, KB-V1 MDR tox inactive, HT1080-NT tox inactive and MCF10A rereplic inactive.
For Cc1noc(C)c1CSCC(=O)Nc1ccc(C#N)c(Cl)c1 the results were HT1080 IDH1KD tx inactive, KB-3-1 cytotox inactive, SW480 rerep inactive, KB-V1 MDR tox inactive, HT1080-NT tox inactive and MCF10A rereplic inactive.
For CCOc1ccc(N=Cc2c(O)n(CCc3ccc(OC)c(OC)c3)c(=O)[nH]c2=O)cc1 the results were HT1080 IDH1KD tx inactive, KB-3-1 cytotox inactive, SW480 rerep inactive, KB-V1 MDR tox inactive, HT1080-NT tox inactive and MCF10A rereplic inactive.
ClC1=C(Cl)C2(Cl)C(CBr)CC1(Cl)C2(Cl)Cl (centres undefined) was read as SW480 rerep inactive and MCF10A rereplic 19µM.
CCCCn1c(=O)c(C(=O)Nc2cnccn2)c(O)c2ccccc21 was read as HT1080 IDH1KD tx inactive, KB-3-1 cytotox 7.3µM, SW480 rerep inactive, KB-V1 MDR tox inconclusive, HT1080-NT tox inactive and MCF10A rereplic inconclusive.
C=C(C=O)CC1CC(O)[C@]2(C)OC3CC4OC5C[C@]6(C)O[C@]7(C)CCC8OC9C[C@]%10(C)OC%11C(C)=CC(=O)OC%11CC%10OC9C[C@@H](C)C8OC7CC6O[C@]5(C)CC5OC5C4OC3CC2O1 (some centres undefined) was read as KB-3-1 cytotox 11.6µM, SW480 rerep 5.8µM, KB-V1 MDR tox inactive, HT1080-NT tox inconclusive and MCF10A rereplic 4.61µM.
`CCCCn1c(O)c(C=NCCCn2ccnc2)c(=O)[nH]c1=O` gave HT1080 IDH1KD tx inactive, KB-3-1 cytotox inactive, SW480 rerep inactive, KB-V1 MDR tox inactive, HT1080-NT tox inactive and MCF10A rereplic inactive.
CCc1ccc(NP(=O)(Oc2ccccc2F)Oc2ccccc2F)cc1 was read as HT1080 IDH1KD tx 23.1µM, KB-3-1 cytotox inactive, SW480 rerep inactive, KB-V1 MDR tox inactive, HT1080-NT tox 18.4µM and MCF10A rereplic inactive.
Screening Cc1c(N=Cc2c(O)n(Cc3ccccc3)c(=O)[nH]c2=O)c(=O)n(-c2ccccc2)n1C returned HT1080 IDH1KD tx inactive, KB-3-1 cytotox inactive, SW480 rerep 29µM, KB-V1 MDR tox inactive, HT1080-NT tox inactive and MCF10A rereplic inactive.
For CC12CCC3C(CC=C4CC(O)CCC43C)C1C/C(=C\c1cccc(F)c1)C2=O (centres undefined) the results were HT1080 IDH1KD tx inconclusive, KB-3-1 cytotox inactive, SW480 rerep inactive, KB-V1 MDR tox inactive, HT1080-NT tox inconclusive and MCF10A rereplic 5.8µM.
Cc1nc2cc(-c3ccc(Cl)cc3)nn2c(C)c1CCC(=O)N1CCC2(CC1)OCCO2 was read as HT1080 IDH1KD tx inactive, KB-3-1 cytotox inactive, SW480 rerep inactive, KB-V1 MDR tox 18µM, HT1080-NT tox inactive and MCF10A rereplic inactive.
For Cc1ccccc1N1CCN(Cc2c[nH]c3ccccc23)CC1 the results were HT1080 IDH1KD tx 1.26µM, KB-3-1 cytotox inactive, SW480 rerep inactive, KB-V1 MDR tox inactive, HT1080-NT tox inconclusive and MCF10A rereplic inconclusive.
O=c1cccc2n1CC1CC2CN(S(=O)(=O)c2cc(Cl)ccc2Cl)C1 (centres undefined) was read as HT1080 IDH1KD tx inactive, KB-3-1 cytotox inactive, SW480 rerep inactive, KB-V1 MDR tox inactive, HT1080-NT tox inactive and MCF10A rereplic inactive.
Cc1cc(C)c(N=Cc2c(O)[nH]c(=O)[nH]c2=O)c(C)c1 was read as HT1080 IDH1KD tx inactive, KB-3-1 cytotox 6.5µM, SW480 rerep inactive, KB-V1 MDR tox 5.2µM, HT1080-NT tox inactive and MCF10A rereplic inactive.
`C[C@@H]1CN([C@@H](C)CO)C(=O)CCCn2nncc2CO[C@@H]1CN(C)C(=O)Oc1ccc2ccccc2c1` gave HT1080 IDH1KD tx inactive, KB-3-1 cytotox inactive, KB-V1 MDR tox inactive and HT1080-NT tox inactive.
`CCOC(=O)[C@]12Cc3c(cc(OC)c(OC)c3OC)[C@H]1N(C(C)C)C(=O)c1cc(OC)ccc12` gave HT1080 IDH1KD tx 18µM, KB-3-1 cytotox 4.1µM, KB-V1 MDR tox 2.6µM and HT1080-NT tox 15µM.
`COC(=O)c1nc(-c2ccc3c(n2)C(=O)C(N)=C(OC)C3=O)c(N)c(-c2ccc(OC)c(OC)c2O)c1C` gave HT1080 IDH1KD tx inconclusive, KB-3-1 cytotox inconclusive, SW480 rerep inconclusive, KB-V1 MDR tox 10µM, HT1080-NT tox inconclusive and MCF10A rereplic inconclusive.
`c1cnc2c(c1)ccc1ncccc12` gave HT1080 IDH1KD tx inactive, KB-3-1 cytotox inactive, SW480 rerep inactive, KB-V1 MDR tox inactive, HT1080-NT tox inactive and MCF10A rereplic inactive.
CN(C)c1ccc([P+](=O)c2ccc(N(C)C)cc2)cc1 was read as HT1080 IDH1KD tx inactive, KB-3-1 cytotox inactive, SW480 rerep inactive, KB-V1 MDR tox inconclusive, HT1080-NT tox inactive and MCF10A rereplic inactive.
`Cc1ccc(N2CCN(C(=O)c3cn(CC4CCCCC4)nn3)C(C)C2)cc1` (centres undefined) gave HT1080 IDH1KD tx inconclusive, KB-3-1 cytotox inactive, SW480 rerep inactive, KB-V1 MDR tox inconclusive, HT1080-NT tox inconclusive and MCF10A rereplic 20.6µM.
For Nc1ccccc1C(=O)OCC(=O)N1CCc2ccccc21 the results were HT1080 IDH1KD tx inactive, KB-3-1 cytotox inactive, SW480 rerep inactive, KB-V1 MDR tox inactive, HT1080-NT tox inactive and MCF10A rereplic inactive.
`COc1ccc(Cn2c(O)c(C=Nc3c(C)n(C)n(-c4ccccc4)c3=O)c(=O)[nH]c2=O)cc1` gave HT1080 IDH1KD tx inactive, KB-3-1 cytotox inactive, SW480 rerep inconclusive, KB-V1 MDR tox inactive, HT1080-NT tox inactive and MCF10A rereplic inconclusive.
COc1ccccc1-n1c(O)c(C=Nc2c(C)n(C)n(-c3ccccc3)c2=O)c(=O)[nH]c1=O was read as HT1080 IDH1KD tx inactive[9.24 µM], KB-3-1 cytotox inactive, SW480 rerep 23µM, KB-V1 MDR tox inactive, HT1080-NT tox inactive and MCF10A rereplic inconclusive.
`COC1C(C)OC(OC2CC(C)(O)Cc3cc4c(c(O)c32)C(=O)c2c(O)cc3c(c2C4=O)OC2OC3(C)C(O)C(N(C)C)C2O)C(OC)C1(C)OC` (centres undefined) gave HT1080 IDH1KD tx 16µM, KB-3-1 cytotox 0.46µM, SW480 rerep inactive, KB-V1 MDR tox inactive, HT1080-NT tox inconclusive and MCF10A rereplic inactive.
For NC(CCc1ccccc1)c1csc(NC(=O)Nc2ccccc2Oc2ccccc2)n1 (centres undefined) the results were HT1080 IDH1KD tx inconclusive, KB-3-1 cytotox inconclusive, KB-V1 MDR tox 23.1µM and HT1080-NT tox 23.1µM.
Screening CCC(=NCCCN(CC)CC)c1c(O)n(-c2ccccc2)c(=O)[nH]c1=O returned HT1080 IDH1KD tx inactive, KB-3-1 cytotox inactive, SW480 rerep inactive, KB-V1 MDR tox inactive, HT1080-NT tox inactive and MCF10A rereplic inactive.
